Compound activity (PubChem)
Rows were chosen to be rich in hits. Some 2.6% of all compounds tested hit in one or more screens of this group.
Nrf2 block: Nrf2 pathway inhibition | Potency, µM (doses to about 46 µM), for the others: top-dose activity change, negative = inhibition, usual class: inhibitors | AID 504444 | 360,000 tested, 2.1% active | A549 ARE-Fluc reporter, luciferase luminescence, 18-24 h; further: potency means the concentration at half of the fitted maximal effect; on the % scale 0 is the no-effect control and ±100 the full control effect; nearly all actives have a fitted effect of over 60% in size
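Cells were seeded and rested 2 h, then exposed to compounds for 18-24 h. CellTiter-Fluor was read first as a viability measure. BugLite was added 15 min before the final luminescent read of ARE-luciferase activity in A549 cells.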
A549 viability: kills or reduces viability of A549 cells in Nrf2 counter-screen; Potency, µM (top dose mostly 46 µM), without a hit: top-dose activity change, negative = cytotoxicity, usual class: inhibitors; AID 504648; 390,000 tested, 0.16% active; A549 ARE-Fluc cells, CellTiter-Fluor viability, 18-24 h; further: potency means the concentration at half of the fitted maximal effect; on the % scale 0 is the no-effect control and ±100 the full control effect
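A549 ARE_Fluc cells in 5% FBS OPTI-MEM were exposed to compounds in concentration-response for 18-24 h at 37 deg C. Viability was read by CellTiter-Fluor fluorescence (Ex 405/Em 525) after 30 min, before the luciferase read.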
A-T KAP1 phos: candidate therapy for ataxia-telangiectasia | F2112 A-T fibroblasts, KAP-1 phosphorylation AlphaLISA; neocarzinostatin DNA damage 30 min before lysis | Potency, µM (doses to about 57.5 µM), inactives show top-dose activation, actives largely listed as activators | 320,000 tested, 0.19% active; further: potency means the concentration at half of the fitted maximal effect; % of control where 0% means no effect; nearly all actives have a fitted effect of over 45% in size
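ATM-like activity read as KAP-1 phosphorylation via AlphaLISA donor/acceptor antibody pairs after lysis and 6 hr at 25C. Cells were ATM-null patient fibroblasts (F2112, hTERT), dosed 60 min, then exposed to the DSB inducer NCS for 30 min.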
TCR act: T cell receptor activation. primary human leukocytes, anti-CD3, IL-2 HTRF, 48 h. Potency, µM (top dose mostly 9.22 µM), for inactives: at the top dose activation of IL-2 secretion, hits mostly activators. 330,000 tested, under 10 active; further: % of control where 0% means no effect
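Primary human leukocytes receive a-CD3 beads and test compound and are incubated 48 hr. Secreted IL-2 is then assayed by HTRF, measuring 665nm acceptor emission after 320nm excitation of the europium donor.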
Nrf2 ARE act: activates Nrf2 signaling; AID 624171; AREc32 ARE-luciferase reporter (MCF7-derived line), luminescence, 24 h; 410,000 tested, 0.31% active; Potency, µM (titrated, usually from 46.1 µM), for the others: at the highest dose activation, most hits filed as activators; further: potency means the concentration at half of the fitted maximal effect; % of control where 0% means no effect; nearly all actives have a fitted effect of over 65% in size
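Quantitative high-throughput format: AREc32 reporter cells, 1000 per well, received compound by pin transfer and were incubated 24 hr at 37 deg C, 5% CO2, before Steady-Glo luminescence detection.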
CCT modulator: changes cytosolic chaperonin activity | purified chaperonin ATPase assay, HTRF ADP detection, 30 min | activity change, % (test concentration not listed), hits read low | 360,000 tested, 0.3% active; in the data active means activity change below about -30%; further: on the % scale 0 is the no-effect control and ±100 the full control effect
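We incubate TRiC, 40 or 20 nM final, with library compounds at 76 uM and 10 uM ATP for 30 min at 37 °C. ADP formed is detected with Transcreener HTRF reagents after 30 min at room temperature.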
Starred values were filed as active, the others as inactive; [ ] = dose if it differs, or a comment. Unless noted, the call rests on the fitted dose curve; in most records, active means well fitted curve in the direction sought with a large enough effect; inconclusive means small, poorly fitted or top-dose-only effect, or another doubt; inactive means no such curve, though single readings can be large; an effect the other way counts as inactive or inconclusive.

C(#Cc1ccccc1)C[N+]1(CC#Cc2ccccc2)CCCCC1 was read as Nrf2 block 12µM*, A549 viability -18%, A-T KAP1 phos -4%, TCR act 2%, Nrf2 ARE act 0% and CCT modulator -2.
`N=C1S/C(=C\c2ccc(-c3cccc(Cl)c3)o2)C(=O)N1c1nccs1` gave Nrf2 block 8.2µM*, A549 viability inconclusive, A-T KAP1 phos -9%, TCR act -2%[46.1 µM], Nrf2 ARE act 9% and CCT modulator -1.
Screening Cc1cc(-c2ccccc2)cc(-c2ccccc2)[n+]1C returned Nrf2 block 12µM*, A549 viability -12%, A-T KAP1 phos 3%, TCR act -2%, Nrf2 ARE act 0% and CCT modulator 1.
`Cc1nc(N2CCN(C)CC2)c2nnn(Cc3ccccc3)c2n1` gave Nrf2 block 21% and A549 viability -6%.
`COc1ccc(OC)c(-n2nnnc2SCC(=O)Nc2ccc(C(=O)N3CCCCC3)cc2)c1` gave Nrf2 block 18µM*, A549 viability -13%, A-T KAP1 phos 1%, TCR act 1%, Nrf2 ARE act 2% and CCT modulator 3.
Screening N#Cc1ccc(-c2nc3cc(Cl)ccc3c(=O)n2O)cc1 returned Nrf2 block -19%, A549 viability -13%, A-T KAP1 phos 60%, TCR act 3%, Nrf2 ARE act -2% and CCT modulator -1.
Screening CC1CCCN(c2nc3nonc3nc2Nc2ccccc2F)C1 (stereo not given) returned Nrf2 block inconclusive, A549 viability -3%, A-T KAP1 phos 2%, TCR act -4%, Nrf2 ARE act 0% and CCT modulator -1.
Screening S=c1[nH]nc(-c2ccco2)n1/N=C/c1ccc(Cl)cc1Cl returned Nrf2 block inconclusive, A-T KAP1 phos -12%, TCR act -4%, Nrf2 ARE act inconclusive and CCT modulator 0.
For COc1ccc(C(=O)NCC(c2cccs2)N2CCc3ccccc32)cc1OC (stereo not given) the results were Nrf2 block inconclusive, A549 viability -8%, A-T KAP1 phos -6%, TCR act -4%, Nrf2 ARE act -1% and CCT modulator 0.
`CC(C)(C)NC(=O)CSc1nc2ccc(NC(=O)CSc3nnc(N)s3)cc2s1` gave Nrf2 block 21µM*, A549 viability -5%, A-T KAP1 phos 2%, TCR act 5%[46.1 µM], Nrf2 ARE act -1% and CCT modulator -2.
Screening Nc1nc(-c2ccco2)nn1C(=O)c1ccccc1Cl returned Nrf2 block 1.8µM*, A549 viability -1%, A-T KAP1 phos 4%, TCR act 3%, Nrf2 ARE act 0% and CCT modulator 0.
`CS(=O)(=O)c1ccc(S(=O)CC(=O)OCc2ccccc2)c([N+](=O)[O-])c1` (stereo not given) gave Nrf2 block 18µM*, A549 viability inconclusive, A-T KAP1 phos -9%, TCR act -4%, Nrf2 ARE act inconclusive and CCT modulator -3.
For Cc1ccccc1-c1cc(=O)c2c(O)cccc2o1 the results were Nrf2 block 17%, A549 viability 0%, A-T KAP1 phos 40µM*, TCR act -5%, Nrf2 ARE act 14% and CCT modulator -1.
Screening Cc1cc(OC(=O)c2ccccc2Cl)cc(=O)n1C returned Nrf2 block 8.2µM*, A549 viability 3%, A-T KAP1 phos 8%, TCR act 0%, Nrf2 ARE act -2% and CCT modulator -3.
Screening CCC(=O)Nc1cccc(C(=O)/C=C/c2ccc(F)cc2)c1 returned Nrf2 block 23µM*, A549 viability inconclusive, A-T KAP1 phos inconclusive, TCR act 4%, Nrf2 ARE act -3% and CCT modulator -4.
For CCN(CC)c1ccc(NC(=O)C2CCCN(S(=O)(=O)c3cnc[nH]3)C2)c(C)c1 (stereo not given) the results were Nrf2 block 23µM*, A549 viability 1%, A-T KAP1 phos 1%, TCR act 17%, Nrf2 ARE act -1% and CCT modulator -2.
CCN(C(=O)COC(=O)c1cccnc1SC)C1CCS(=O)(=O)C1 (stereo not given) was read as Nrf2 block 2%, A549 viability -6%, A-T KAP1 phos -3%, TCR act 2%, Nrf2 ARE act 0% and CCT modulator -4.
CSc1ccccc1C(=O)N1CCN(c2cccc(Cl)c2)CC1 was read as Nrf2 block 16µM*, A549 viability inconclusive, A-T KAP1 phos 3%, TCR act -5%, Nrf2 ARE act 2% and CCT modulator -2.
Cc1ccc(NC(=O)c2cccc(S(=O)(=O)N3CCN(c4ccc(F)cc4)CC3)c2)nc1 was read as Nrf2 block 23µM*, A549 viability -5%, A-T KAP1 phos -7%, TCR act 4%, Nrf2 ARE act 4% and CCT modulator -2.
For CCCN(CCC)C(=O)CC(c1ccccc1)c1cc(Br)ccc1O (stereo not given) the results were Nrf2 block 16µM*, A549 viability inconclusive, A-T KAP1 phos 4%, TCR act 0%, Nrf2 ARE act 0% and CCT modulator 0.
For C=CC[C@@H](Cc1ccc(F)cc1)C(=O)OC[C@H]1CCCN1C(=O)[C@H](CC=C)CC(=O)N[C@H](CO)Cc1ccccc1 the results were Nrf2 block 23µM*, A549 viability inconclusive, A-T KAP1 phos 3%, TCR act 1%, Nrf2 ARE act 2% and CCT modulator 0.
Screening CCOC(=O)c1ccc(NC(=O)c2ccc3c(c2)NC(=O)c2ccccc2S3)cc1 returned Nrf2 block 8%, A549 viability 1% and Nrf2 ARE act 0%.
For CSc1nnc(N2C(=O)C(O)=C(C(=O)c3ccco3)C2c2ccccc2)s1 (stereo not given) the results were Nrf2 block -2%, A549 viability 4%, A-T KAP1 phos -8%, TCR act 12%, Nrf2 ARE act 26% and CCT modulator -5.
For O=C(CN1CCOCC1)Nc1ccccc1Sc1ccc(Cl)cc1 the results were Nrf2 block 29µM*, A549 viability -2%, A-T KAP1 phos 8%, TCR act 2%[46.1 µM], Nrf2 ARE act 0% and CCT modulator 2.
CCCn1nc([N+](=O)[O-])c(C(C#N)c2nc3ccccc3o2)c(Cl)c1=O (stereo not given) was read as Nrf2 block 10%, A549 viability inconclusive, A-T KAP1 phos -21%, TCR act 4%[46.1 µM], Nrf2 ARE act 5% and CCT modulator 0.
Screening Brc1ccc(-c2c[n+]3c(n2-c2ccccc2)SCC3)cc1 returned Nrf2 block inconclusive, A549 viability -5%, A-T KAP1 phos 30%, TCR act 5%, Nrf2 ARE act 0% and CCT modulator 0.
Screening O=C(COC(=O)c1ccc(Cl)nc1)Nc1cccc(S(=O)(=O)N2CCCCC2)c1 returned Nrf2 block 7%, A549 viability 10%, A-T KAP1 phos 3%, TCR act -7%, Nrf2 ARE act 0% and CCT modulator 0.
`Cc1cc2c(s1)c(/C=N/O)c(C(=O)NCc1ccccc1F)n2C` gave Nrf2 block 3% and A549 viability 14%.
